PNC inhibitor = High Content Assay for Compounds that inhibit the Assembly of the Perinucleolar Compartment; PC3M PTB-GFP, PNC prevalence imaging, 16 h; stronger effect = lower value; activity change (PNC), negative = inhibition, % at 10 µM; 3.1% of 140,000 active; AID 2417, 2010;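 active = readout at or below -70, meaning at least 70% loss of cells showing the perinucleolar compartment, a nuclear body marking cancer cells; inconclusive = readout between -30 and a set limit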;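 also: plate controls were DMSO wells for no effect and camptothecin positive control wells for full effect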
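PC3M cells stably expressing PTB-GFP, 750–1000 cells/well, treated 16 h at 37 °C with compound (23 nl of library stock), in duplicate. After paraformaldehyde fixation and Hoechst stain, imaged at 20x; PNC prevalence scored by image analysis.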
ALOX12 inhib = qHTS Assay for Inhibitors of 12-hLO (12-human lipoxygenase) | Polyunsaturated fatty acid lipoxygenase ALOX12 (Homo sapiens), P18054 | purified 12-hLO, xylenol orange hydroperoxide absorbance | Potency, µM (series often up to 57.1 µM), for the others: at the highest dose activity change, negative = inhibition, most hits filed as inhibitors | 0.12% of 150,000 active | AID 1452, 2008; also: potency is read from the fitted curve at half-maximal effect; nearly all actives have a fitted effect of over 55% in size
Target sequence (P18054 whole entry, looked up): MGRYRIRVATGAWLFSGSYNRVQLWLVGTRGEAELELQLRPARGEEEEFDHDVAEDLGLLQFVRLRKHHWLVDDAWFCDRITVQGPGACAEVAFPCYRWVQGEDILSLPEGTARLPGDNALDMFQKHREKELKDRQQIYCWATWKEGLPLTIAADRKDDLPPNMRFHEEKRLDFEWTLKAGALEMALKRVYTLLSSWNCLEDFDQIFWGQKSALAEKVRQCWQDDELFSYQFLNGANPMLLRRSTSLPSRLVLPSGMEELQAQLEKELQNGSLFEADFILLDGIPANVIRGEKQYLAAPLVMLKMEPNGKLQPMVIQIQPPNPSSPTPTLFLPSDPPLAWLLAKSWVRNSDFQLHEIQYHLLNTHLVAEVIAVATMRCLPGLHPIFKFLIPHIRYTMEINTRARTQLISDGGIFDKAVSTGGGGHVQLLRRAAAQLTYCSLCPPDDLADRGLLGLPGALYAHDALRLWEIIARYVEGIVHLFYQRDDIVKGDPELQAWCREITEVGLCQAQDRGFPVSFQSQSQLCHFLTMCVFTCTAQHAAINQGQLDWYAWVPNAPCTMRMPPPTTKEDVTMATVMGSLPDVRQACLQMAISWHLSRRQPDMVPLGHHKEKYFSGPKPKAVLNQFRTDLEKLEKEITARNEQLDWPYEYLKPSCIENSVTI
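150 nM 12hLO, 25 mM Hepes pH 7.0 + 0.01% Triton X-100; cpd preinc 15 min RT; 40 uM arachidonic acid, 30 min RT; Fe-XO 30 min; A573/A405 ratio as read-out.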
ALOX15B inhib = qHTS Assay for Inhibitors of 15-hLO-2 (15-human lipoxygenase 2) | Polyunsaturated fatty acid lipoxygenase ALOX15B (Homo sapiens), O15296 | purified 15hLO-2, xylenol orange hydroperoxide absorbance | Potency, µM (series often up to 57.1 µM), for the others: at the top dose activity change, negative = inhibition, actives largely listed as inhibitors | 0.56% of 110,000 active; also: potency is read from the fitted curve at half-maximal effect; nearly all actives have a fitted effect of over 60% in size
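Read-out: hydroperoxide product oxidises ferrous iron, measured as xylenol orange complex via the 573-to-405 nm absorbance ratio after 30 min. Reaction: 50 nM enzyme, 15 min compound preincubation, 45 uM arachidonic acid, 90 min RT, Hepes pH 7.5 with Triton X-100.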
Numbers without * were called inactive; ? = inconclusive; / = not tested or not shown; ! = not active in a repeat; [ ] = dose if it differs, or a comment. In the library only some 3.1% were active in any assay of this set; here they are far more common. Unless noted, calls follow the shape of the dose curve; as a rule, active = well fitted curve in the direction sought with a large enough effect; inconclusive = small, poorly fitted or top-dose-only effect, or another doubt; inactive = no such curve, though single readings can be large; an effect the other way counts as inactive or inconclusive. Unless noted, % is scaled to controls: 0 for no effect and ±100 for the full control effect.

SMILES	PNC inhibitor	ALOX12 inhib	ALOX15B inhib
O=C(CSc1oc(-c2ccccc2)nc1S(=O)(=O)c1ccc(F)cc1)NCC1CCCO1 (centres undefined)	-100*	0%	/
CCc1nnc(NC(=O)C2CCN(S(=O)(=O)Cc3ccccc3)CC2)s1	-100*	4%	/
CCOC(=O)CSC1=NC(=O)/C(=C/c2ccc(OC)cc2)S1	-91*	-24%	/
O=c1c(-c2ccc(Cl)cc2)nc2cnc(N3CCNCC3)nc2n1Cc1ccc(F)cc1	/	-4%	7%
O=C(N/N=C/c1ccc(O)cc1)c1[nH]c2ccc(Br)cc2c1-c1ccccc1	-5	-12%	/
CCCCCN(CCCCC)C(=O)[C@H](CCC(=O)O)NC(=O)c1ccc(Cl)c(Cl)c1	/	0%[25.6 µM]	2%[25.6 µM]
CCS(=O)(=O)N1CCCC(C(=O)NCCc2ccc(OC)c(OC)c2)C1 (centres undefined)	10	5%	6%[2.29 µM]
CC(C)CCNC(=O)c1nnc(Cc2ccc(Cl)cc2)o1	-110*	-1%	6%
Cc1cccc([N+](=O)[O-])c1C	/	-3%	3%
CS(=O)(=O)N1CCC2(CCN(C(=O)Nc3cccc(C#N)c3)CC2)CC1	/	1%	-3%
COc1ccc(C2C(C(=O)N3CCCC3)c3cc(OC)c(OC)cc3C(=O)N2C)cc1OC (centres undefined)	-26	13%	4%
CCCCc1nnc(NC(=O)CSc2nc(=O)cc(N)n2-c2cccc(C)c2)s1	-81*	2%	-20%
COc1ccc(-c2noc(CCC(N)=O)n2)cc1OC	-113*	2%	0%
O=C1CCCC2=C1C1(CCCC1)N=C(Nc1nc3ccccc3s1)N2	-117*	-2%	21%
CC(C)C(c1nnnn1Cc1ccc2c(c1)OCO2)N1CCN(c2ccccc2)CC1 (centres undefined)	9	-5%	-9%
O=C(c1ccccc1)N1CCN(CC#Cc2ccccc2)CC1	20	-10%	1%
Cc1c(N=Cc2c(O)n(Cc3ccco3)c(=O)c3ccccc23)c(=O)n(-c2ccccc2)n1C	-100*!	-13%	?
CCn1c(-c2ccc(C(C)(C)C)cc2)n[nH]c1=S	-89*	-5%	5%[11.4 µM]
O=C1CC(c2ccccc2F)c2cc3c(cc2N1)CCC3 (centres undefined)	-9	-1%	-2%
CCCOC(=O)CSC1=C(C#N)C(c2ccccc2OC)C(C#N)C(=O)N1 (centres undefined)	-97*	-19%	-4%
Cc1cc(NC(=O)COC(=O)[C@H](Cc2c[nH]c3ccccc23)NC(=O)c2ccc(F)cc2)no1	?	-2%	4%
c1ccc2c(CN3CCN(Cc4c[nH]c5ccccc45)CC3)c[nH]c2c1	/	1%[11.4 µM]	5%[11.4 µM]
O=C1CN(CC(=O)N2CCCCC2)c2ccccc2O1	22	-15%	13%
C#CCn1c(S(=O)(=O)Cc2ccc(F)cc2)nc(-c2ccccc2)c1-c1ccccc1	-106*	-2%	-4%
O=C1O/C(=C\Br)CC[C@@H]1c1cccc2ccccc12	/	-3%	?
SMILES	PNC inhibitor	ALOX12 inhib	ALOX15B inhib
Cn1cccc1C(=O)N1CCC[C@@]2(CCN(c3ccncc3)C2)C1	/	-1%	10%
COc1ccc(/C=N/NC(=O)c2cc(-c3ccc(Cl)cc3)n[nH]2)cc1OC	/	-3%	/
Cc1ccc2c(CC(=O)OCc3csc(C)n3)coc2c1	-100*	-5%	/
CO[C@H]1/C=C/O[C@@]2(C)Oc3c(C)c(O)c4c(O)c(c(/C=N/N5CCN(C)CC5)c(O)c4c3C2=O)NC(=O)/C(C)=C\C=C\[C@H](C)[C@H](O)[C@@H](C)[C@@H](O)[C@@H](C)[C@H](OC(C)=O)[C@@H]1C	/	-17%	?
CCOC(=O)c1c(-c2ccc(C)o2)csc1NC(=O)CN1CCOCC1	?	-2%	0%
O=C(CSc1cccc[n+]1[O-])Nc1cc(S(=O)(=O)N2CCOCC2)ccc1Cl	-88*	-1%	/
COc1ncc2nc(-c3ccc(F)cc3)c(=O)n(C)c2n1	/	/	-7%
COc1cc(CN2CCC(C(=O)N3CCCC(C)C3)CC2)cc(OC)c1O (centres undefined)	49	-5%	-14%
CCc1ccc(NS(=O)(=O)c2ccc(Cl)cc2OC)cc1	/	-7%	/
Cc1ccc(S(=O)(=O)N2CCC(=O)N(CCOCc3cccc(C)c3)CC2)cc1	67	-2%	/
Cc1cc(=O)oc2ccc(OCC(=O)NCc3ccco3)cc12	-16	11%	2%
Cc1cc(C)cc(-n2ccnc2SCC(=O)Nc2ccc3c(c2)OCCO3)c1	-85*	-2%	5%
CC(=O)Oc1cc(C(F)(F)F)ccc1C(=O)O	/	-10%[25.6 µM]	2%[25.6 µM]
O=C(NCCN1CCOCC1)c1ccc(-n2c(=O)c(=O)[nH]c3ccccc32)cc1	/	0%	/
CC(C)(C)NC(=O)CSc1nnc(NC(=O)CCn2cnc3ccccc3c2=O)s1	-122*	2%	1%[2.29 µM]
Cc1cc(C)n(C(=O)c2ccc(Cn3nc(C)c(Br)c3C)o2)n1	-100*	-3%	/
COc1ccc(NC(=O)Cn2cc(S(=O)(=O)Cc3ccccc3)c3ccccc32)c(OC)c1	16	-6%	/
CC(=O)Nc1ccc(S(=O)(=O)NCc2ccc3c(c2)cc(C)n3C)cc1	2	4%	-2%
N=c1n(-c2ccccc2)c(O)cc(=O)n1-c1ccccc1	55	-4%	-3%
COC(=O)c1cc(OC)c(=O)c2c(OC)c(OC)ccc2c1	/	-2%	-6%
CC(=O)N1CCCc2cc(S(=O)(=O)NCCC3=CCCCC3)ccc21	-86*	1%	4%
COc1ccc(Cl)cc1NC(=S)NCCC(c1ccccc1)c1ccccc1	59	?	/
Cc1ccc(Nc2nc(CSc3nnc(-c4ccccc4)n3C)cs2)cc1	?	-4%	/
Cn1cccc1/C=N/n1c(-c2ccccc2)n[nH]c1=S	11	0%	-13%
O[C@@H](CNC[C@H](O)c1ccccc1)c1ccccc1	-100*	2%	/
SMILES	PNC inhibitor	ALOX12 inhib	ALOX15B inhib
ClC/C=C/CCl	/	-2%	-4%
CCN(CC)S(=O)(=O)c1cc(NC(=O)CSc2nnc(-c3cccs3)o2)ccc1C	-1	1%	/
O=C(CNC(=S)N(Cc1ccccc1)Cc1cccnc1)NC1CCCCC1	-20	-4%	/
COc1ccc2c(c1OC)C(=O)OC2Nn1cncn1 (centres undefined)	-94*	4%	-1%
CC1CCN(CC(O)COCCOc2ccc(Br)cc2)CC1 (centres undefined)	-12	-1%	/
COc1ccccc1N1CCN(S(=O)(=O)c2ccc3nc(-c4ccccc4)[nH]c3c2)CC1	-113*	-4%	/
NS(=O)(=O)O	/	-2%	-1%
COCCn1c(C)cc(C(=O)COC(=O)c2ccc3c(c2)NC(=O)CS3)c1C	-16	-1%	/
CCCOc1cc(C)c(S(=O)(=O)N2CCOCC2)cc1C	?	-7%	/
N#Cc1ccc(CN2CCC3(CC2)CCN(C(=O)c2cccc(F)c2)CC3)cc1	/	0%	10%
CC(CC(=O)O)(CC(=O)O)C(=O)O	/	1%[11.4 µM]	-5%[11.4 µM]
